The text below walks through data of PubChem BioAssay (NCI).

Each structure is given as a SMILES string. The panel holds about 83,000 compounds, 20% with a hit somewhere; the sample as a whole holds those more often.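 Treatment: one concentration, 48 hours, 96-well format. Scoring: percent growth, with anything below 10 considered active.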 Values without a mark were called inactive. Calls of active or inactive are those of the source.

Test systems include EKVX NSCLC; SN12C renal; UO-31 renal; TK-10 renal; ACHN renal; CAKI-1 renal; A498 renal; CCRF-CEM leukemia; MOLT-4 leukemia; SR leukemia; RPMI-8226 leukemia; OVCAR-5 ovarian; OVCAR-4 ovarian; SK-OV-3 ovarian; IGROV1 ovarian; OVCAR-3 ovarian; HS 578T breast; NCI/ADR-RES ovarian; OVCAR-8 ovarian.
Common to all, as to test: NCI-60 one-dose screen, 48 h (100 = growth as untreated, 0 = no growth, -100 = all killed)
Holding throughout (conditions): 10 µM unless noted

Regarding `Cc1ccc(C(=O)N/N=C/c2cccc(Oc3ccccc3)c2)cn1`, the growth in the experiment on EKVX NSCLC is 77.4%; with SN12C renal it was 68.6%; with UO-31 renal, 13.9%; in the experiment with TK-10 renal it was 83.3%; with ACHN renal, 85.9%; in the experiment on CAKI-1 renal, 22.9%. Moreover, the growth with A498 renal was 57.6%; with CCRF-CEM leukemia, 82.3%; in the experiment with MOLT-4 leukemia it was 40%; in the experiment on SR leukemia, 48.6%; with RPMI-8226 leukemia, 89.5%; in the experiment with OVCAR-5 ovarian it was 93.1%. For the same compound, the growth in the experiment with OVCAR-4 ovarian was 86.7%; with SK-OV-3 ovarian, 80%; with IGROV1 ovarian, 24%; in the experiment with OVCAR-3 ovarian it was 35.7%; with HS 578T breast, 50.8%; in the experiment with NCI/ADR-RES ovarian it was 19.8%.

`Cc1nc(NC(=O)COc2ccc(/C=C3\Cc4ccc(Cl)cc4C3=O)cc2)sc1C`: the growth in the experiment on EKVX NSCLC was 103%; in the experiment on SN12C renal, 103%; in the experiment on UO-31 renal, -88.5% (active); with TK-10 renal, 310%; in the experiment with ACHN renal, 93.7%; in the experiment on CAKI-1 renal it was 86.1%. Also, the growth with A498 renal was 139%; in the experiment with CCRF-CEM leukemia, 100%; in the experiment with MOLT-4 leukemia, 83.1%; with RPMI-8226 leukemia it was 103%; in the experiment with OVCAR-5 ovarian, 105%; in the experiment with OVCAR-4 ovarian it was 113%. Further, the growth in the experiment with SK-OV-3 ovarian was 114%; with IGROV1 ovarian, -69.8% (active); in the experiment with OVCAR-3 ovarian, 105%; in the experiment with HS 578T breast, 139%; in the experiment on NCI/ADR-RES ovarian, 96.3%.

`OC(COc1ccccc1)CN1CCN(c2ccc(Cl)cc2)CC1` (centres undefined): the growth is 109% in the experiment on EKVX NSCLC; 97.2% with SN12C renal; 78.8% in the experiment with UO-31 renal; 105% in the experiment with TK-10 renal; 107% with ACHN renal; 94.7% in the experiment with CAKI-1 renal. The growth with A498 renal is 104%; in the experiment with CCRF-CEM leukemia, -5.19% (active); in the experiment with MOLT-4 leukemia, 93.1%; in the experiment with RPMI-8226 leukemia, 95.1%; in the experiment with OVCAR-8 ovarian, 93.9%; in the experiment with OVCAR-5 ovarian, 111%. Further, the growth in the experiment on OVCAR-4 ovarian is 97.6%; in the experiment on SK-OV-3 ovarian, 102%; in the experiment with IGROV1 ovarian, 124%; in the experiment on OVCAR-3 ovarian it was 100%; in the experiment with HS 578T breast it was 100%; in the experiment with NCI/ADR-RES ovarian, 101%.

As for `CCCCn1c(=O)c(-c2cc(-c3ccc(Cl)cc3)nc(-c3ccc(Cl)cc3)c2)cc2ccc(Cl)cc21`, the growth in the experiment on EKVX NSCLC is 105%; with SN12C renal, 98.8%; in the experiment with UO-31 renal, 86.8%; with TK-10 renal, 115%; in the experiment on ACHN renal it was 104%; in the experiment with CAKI-1 renal it was 91.6%. For the same compound, the growth is 102% in the experiment on A498 renal; 100% in the experiment on CCRF-CEM leukemia; 100% with MOLT-4 leukemia; 98.1% with SR leukemia; 108% with OVCAR-8 ovarian; 94.1% with OVCAR-5 ovarian. Moreover, the growth is 109% with OVCAR-4 ovarian; 99.6% in the experiment on SK-OV-3 ovarian; 112% in the experiment with OVCAR-3 ovarian; 108% in the experiment on HS 578T breast; 95.9% in the experiment with NCI/ADR-RES ovarian.

For `COc1ccc2c(c1)C(C)Cc1c(ncnc1-n1c(C)nc3ccccc31)N2C` (centres undefined), the growth in the experiment on SN12C renal is 35.8%; with TK-10 renal, 57%; in the experiment with ACHN renal it was 51.4%; in the experiment on CAKI-1 renal it was 25.2%; in the experiment with CCRF-CEM leukemia, 18.3%; in the experiment with MOLT-4 leukemia it was 20.6%. Besides, the growth was 4.92% (active) in the experiment with SR leukemia; 38.8% with OVCAR-8 ovarian; 78.3% in the experiment with OVCAR-5 ovarian; 58.6% in the experiment on OVCAR-4 ovarian; 31.5% with SK-OV-3 ovarian; 5.47% (active) in the experiment on OVCAR-3 ovarian. Besides, the growth in the experiment on HS 578T breast is 2.46% (active); in the experiment with NCI/ADR-RES ovarian, 5.75% (active).

On to `CC(=O)N1CCN(c2ccc(OCC3CO[C@](Cn4ccnc4)(c4ccc(Cl)cc4Cl)O3)cc2)CC1` (some centres undefined), for which the growth is 87.9% in the experiment on EKVX NSCLC; 84.2% in the experiment with SN12C renal; 53.7% in the experiment with UO-31 renal; 101% in the experiment with TK-10 renal; 92.5% in the experiment with ACHN renal; 79.6% in the experiment on CAKI-1 renal. The growth with CCRF-CEM leukemia was 75.2%; in the experiment with MOLT-4 leukemia, 77.4%; with RPMI-8226 leukemia, 43.8%; with OVCAR-8 ovarian, 83.9%; in the experiment on OVCAR-5 ovarian it was 91.3%; in the experiment with OVCAR-4 ovarian it was 67.6%. Further, the growth in the experiment with SK-OV-3 ovarian is 95.5%; in the experiment with IGROV1 ovarian it was 80.2%; with OVCAR-3 ovarian it was 99%; with HS 578T breast it was 102%; with NCI/ADR-RES ovarian it was 84.4%.

Take `CCc1nnc(NC(=O)c2nnn(-c3ccccc3)c2-c2ccco2)s1`: the growth in the experiment with EKVX NSCLC was 84.7%; in the experiment with SN12C renal, 96.4%; in the experiment with UO-31 renal, 87.4%; in the experiment with TK-10 renal, 115%; in the experiment on ACHN renal, 94.5%; with CAKI-1 renal, 92.1%. For the same compound, the growth in the experiment on A498 renal is 42.7%; in the experiment with CCRF-CEM leukemia, 77.8%; in the experiment with MOLT-4 leukemia it was 93.7%; in the experiment on RPMI-8226 leukemia it was 91%; in the experiment on OVCAR-8 ovarian, 103%; in the experiment with OVCAR-5 ovarian, 101%. For the same compound, the growth with OVCAR-4 ovarian was 80.3%; with SK-OV-3 ovarian it was 82.3%; with IGROV1 ovarian, 103%; in the experiment with OVCAR-3 ovarian, 103%; in the experiment with HS 578T breast, 92.5%; with NCI/ADR-RES ovarian it was 100%.

Consider `NCCNc1nc2ccccc2c2c(=O)c3cccc(F)c3sc12`, for which the growth is 74.1% with EKVX NSCLC; 47.5% in the experiment on SN12C renal; 71.7% with TK-10 renal; 34.2% in the experiment on ACHN renal; 39.6% in the experiment on CAKI-1 renal; 59.7% with A498 renal. Besides, the growth with CCRF-CEM leukemia was 34.5%; with MOLT-4 leukemia, 7.98% (active); with SR leukemia, 12.3%; in the experiment on OVCAR-8 ovarian, 46.5%; with OVCAR-5 ovarian, 81.8%; in the experiment with OVCAR-4 ovarian, 48.3%. In addition, the growth was 78.8% in the experiment with SK-OV-3 ovarian; 48% in the experiment on IGROV1 ovarian; 53.1% in the experiment on OVCAR-3 ovarian; 67.6% in the experiment with HS 578T breast; 53.9% in the experiment on NCI/ADR-RES ovarian.

`Fc1cc(-c2nnc3n2NC(=Nc2ccc(Cl)cc2)CS3)c(Cl)cc1Cl`: the growth was 95.2% in the experiment on EKVX NSCLC; 108% in the experiment with SN12C renal; 65.6% with UO-31 renal; 91.6% in the experiment with TK-10 renal; 95.2% with ACHN renal; 94.2% in the experiment with CAKI-1 renal. The growth in the experiment on A498 renal was 77.8%; in the experiment on CCRF-CEM leukemia, 214%; with MOLT-4 leukemia, 87%; in the experiment on RPMI-8226 leukemia, 66.9%; in the experiment with OVCAR-8 ovarian it was 94.9%; in the experiment on OVCAR-5 ovarian, 80.3%. For the same compound, the growth in the experiment with OVCAR-4 ovarian is 89.9%; in the experiment on SK-OV-3 ovarian it was 89.8%; in the experiment on IGROV1 ovarian, 57.2%; with OVCAR-3 ovarian, 91.6%; with HS 578T breast, 89.3%; in the experiment with NCI/ADR-RES ovarian, 88.3%.
